Source: PubChem BioAssay (National Center for Advancing Translational Sciences (NCATS))
Nrf2 block = Nrf2 qHTS screen for inhibitors. A549 ARE-Fluc reporter, luciferase luminescence, 18-24 h. Potency, µM (series often up to 46 µM), without a hit: at the top dose activity change, negative = inhibition, hits mostly inhibitors. actives 2.1% (n = 360,000). AID 504444, 2011; note: potency is the fitted concentration of half-maximal effect; % is set by controls: 0 for no effect and ±100 for the full control effect; nearly all actives have a fitted effect of over 60% in size
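Concentration-response testing used A549 ARE_Fluc cells at 5000 cells/well. Following an 18-24 h compound incubation, viability was read by fluorescence (Ex 405/Em 525) and luciferase output by luminescence.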
ClpP mod = qHTS Assay for Activators of ClpP | actives 1.9% (n = 340,000) | purified B. subtilis ClpP, FRET peptide cleavage, 20 min | Potency, µM (titrated, usually from 57.5 µM), for inactives: at the highest dose activity change, negative = active; active = well fitted falling curve with a large enough effect; inconclusive = small, poorly fitted or top-dose-only effect; inactive = no such curve, though single readings can be large or run the other way; note: potency is the fitted concentration of half-maximal effect; the source files actives as falling curves though it sought activators and does not explain the sign; nearly all actives have a fitted effect of over 65% in size
Target sequence (P80244 whole entry, looked up): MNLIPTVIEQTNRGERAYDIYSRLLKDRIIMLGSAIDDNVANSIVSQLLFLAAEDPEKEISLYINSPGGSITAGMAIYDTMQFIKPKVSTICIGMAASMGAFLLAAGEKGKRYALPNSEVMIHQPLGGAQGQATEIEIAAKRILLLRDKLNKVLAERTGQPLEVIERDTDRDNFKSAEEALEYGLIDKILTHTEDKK
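Buffer: 100 mM Tris/HCl pH8, 100 mM KCl, 0.05% low protease BSA, 2.5% glycerol, 0.01% Tween-20. ClpP 10 microg/mL final; 20 min RT; delta FRET normalized to ADEP and DMSO controls.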
miR-21 act = qHTS Assay for Modulators of miRNAs and/orActivators of miR-21 | HeLa miR-21 FLuc reporter, luciferase, 48 h | Potency, µM (titrated, usually from 38.3 µM), for inactives: top-dose activity change, positive = activation, most hits filed as activators | 340,000 tested, under 10 active;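 note: % of control where 0% means no effect; miR-21 action dims this reporter so a rising signal means less miR-21 action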
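HeLa cells stably expressing CMV-driven firefly luciferase with a downstream miR-21 binding sequence, endogenously expressing miR-21, were treated with titrations (up to about 40uM final) for 48 hours at 37 degree Celsius. Luciferase luminescence was read after lysis.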
A549 viability = Nrf2 qHTS screen for inhibitors: counterscreen for cytotoxicity; A549 ARE-Fluc cells, CellTiter-Fluor viability, 18-24 h; Potency, µM (doses to about 46 µM), inactives show at the highest dose activity change, negative = cytotoxicity, usual class: inhibitors; actives 0.16% (n = 390,000); note: potency is the fitted concentration of half-maximal effect; % is set by controls: 0 for no effect and ±100 for the full control effect
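A549 ARE_Fluc cells in 5% FBS OPTI-MEM were exposed to compounds in concentration-response for 18-24 h at 37 deg C. Viability was read by CellTiter-Fluor fluorescence (Ex 405/Em 525) after 30 min, before the luciferase read.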
Nrf2 ARE act = qHTS of Nrf2 Activators. AREc32 ARE-luciferase reporter (MCF7-derived line), luminescence, 24 h. Potency, µM (highest dose often 46.1 µM), for inactives: top-dose activation, usual class: activators. actives 0.31% (n = 410,000). AID 624171, 2012; note: potency is the fitted concentration of half-maximal effect; % of control where 0% means no effect; nearly all actives have a fitted effect of over 65% in size
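Nrf2 activation is followed as ARE-luciferase induction in the AREc32 line after one day of compound treatment; luminescence is read with Steady-Glo.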
p53 reactivator = qHTS assay for re-activators of p53 using a Luc reporter; H1299 p53-A138V BP100-luciferase reporter, luminescence, 24 h; Potency, µM (doses to about 92.2 µM), inactives show top-dose activity change, positive = activation, most hits filed as activators; actives 0.063% (n = 320,000); AID 504706, 2011; note: potency is the fitted concentration of half-maximal effect; % of control where 0% means no effect; nearly all actives have a fitted effect of over 45% in size
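H1299 (p53-null), stable ts p53-A138V + BP100-Luc; 1000 cells/well, Opti-MEM/10% FBS; cpd 4 pt, 1:5; 24 h, 37 deg C, 5% CO2; detection reagent 10 min RT; luminescence.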
An asterisk follows results filed as active; ? = inconclusive; . = no result shown; [ ] = dose if it differs, or a comment. Sampled rows, rich in hits. Any-hit rate of the full collection: about 3.7%. Unless noted, calls come from the whole dose curve; as a rule, active = well fitted curve in the direction sought with a large enough effect; inconclusive = small, poorly fitted or top-dose-only effect, or another doubt; inactive = no such curve, though single readings can be large; an effect the other way counts as inactive or inconclusive.

SMILES	Nrf2 block	ClpP mod	miR-21 act	A549 viability	Nrf2 ARE act	p53 reactivator
Cc1cnnc2ccccc12	.	-1%	.	.	.	.
CCCCN1CC(c2nc3ccccc3n2CCCCOc2c(C)cccc2C)CC1=O (stereo not given)	?	-5%	-39%	7%	-4%	.
C=C1C(=O)[C@@]23[C@H](O)C[C@@H]4C(C)(C)CC[C@H](O)[C@]4(C)[C@@H]2C[C@H](O)[C@@H]1[C@H]3O	15µM*	0%	?	?	-2%	-14%
Cc1cccc(-n2c(-c3ccco3)nc3c(cnn3-c3ccccc3C)c2=O)c1	21µM*	?	11%	-6%	2%	.
Cc1ccc(NC(=O)Cn2c(=O)n(Cc3ccc(F)cc3)c(=O)c3cccnc32)cc1C	18%	4%	-1%	1%	-1%	.
Cc1ccc2sc(N(Cc3cccnc3)C(=O)CCS(=O)(=O)c3ccccc3)nc2c1C	.	-4%	3%	13%	5%	.
CC(C)CCNC(=O)C(c1cccnc1)N(CCc1ccccc1)C(=O)Cn1nnc2ccccc21 (stereo not given)	-6%	18µM*	-4%	1%	0%	12%
COc1ccccc1NC(=O)CN1C(=O)C(c2ccc(F)cc2)=NC12CCCCC2	16µM*	1%	28%	-6%	4%	.
CCOC(=O)c1ccccc1NC(=O)c1cc2sccc2n1C	1%	28µM*	0%	-14%	0%	16%
Cc1ccc(CNc2ncnc3c2cnn3-c2ccc(C)cc2C)cc1	.	-17%	13%	3%	4%	.
CCc1ccc(NC(=O)CSc2nc(=O)n3cc(C)ccc3n2)cc1	?	25µM*	.	0%	-1%	-4%
CC(=O)N(c1ccc(Cl)cc1)c1nc(C)cc(C)c1C#N	-7%	.	-6%	0%	11%	-1%
O=C(Cc1ccccc1)Nc1sc2c(c1C(=O)Nc1ccccc1Cl)CCCC2	13%	-4%	0%	11%	3%	.
O=C(N/N=C/c1ccc(Cl)cc1Cl)c1ccncc1	1%	0%	-3%	-1%	0%	1%
CCn1c(=O)n(-c2ccc(F)cc2)c(=O)c2sc3ccccc3c21	-3%	3%	-6%	4%	0%	.
Cc1cccc(Cn2nnc3c(=O)[nH]c(C4CCN(C(=O)c5ccc(F)cc5)CC4)nc32)c1	24%	1%	-3%	1%	-1%	.
Cc1cccc(C)c1OCCCCn1c(C2CC(=O)N(c3ccc(F)cc3)C2)nc2ccccc21 (stereo not given)	21µM*	-2%	?	?	0%	.
CCN(CC)CCCNC(=O)c1ccc2c(c1)NC(=O)C(CS(=O)(=O)Cc1cccc(Br)c1)N2 (stereo not given)	.	3.5µM*	-2%	-1%	2%	.
OC(C[n+]1c(Cl)ccc2ccccc21)c1ccccc1 (stereo not given)	.	5%	.	.	.	.
CCC12CN3CC(C)(CN(C1)C3c1c[nH]c3ccccc13)C2=O (stereo not given)	-1%	1%	6%	0%	0%	.
CCc1cccc(CC)c1NC(=O)C1SC(=Nc2ccccc2C)C(c2nc3ccccc3s2)=C1N (stereo not given)	15µM*	0%	12%	-22%	1%	-1%
Cc1nn(C(C)(C)C)c(OC(=O)C2CCCC2)c1S(=O)(=O)c1ccccc1	?	11µM*	-1%	-17%	0%	-5%
Cc1ccc(C)c(N2CCN(C(=O)c3ccc(CS(=O)Cc4cccc(Cl)c4)o3)CC2)c1 (stereo not given)	18µM*	-1%	5%	-8%	0%	-4%
Cc1c(C)n(Cc2ccccc2)c2ccc(C(=O)NCCc3ccccc3Cl)cc12	?	16µM*	1%	-14%	0%	.
CCN1CCN(C(c2ccccc2Cl)c2sc3nc(-c4ccco4)nn3c2O)CC1 (stereo not given)	.	0%	-7%	1%	5%	.
SMILES	Nrf2 block	ClpP mod	miR-21 act	A549 viability	Nrf2 ARE act	p53 reactivator
O=C(CCS(=O)(=O)c1ccc(Br)s1)Nc1cc(C(F)(F)F)cc(C(F)(F)F)c1	23µM*	1%	9%	?	-3%	.
CN1CCN(c2oc(COc3ccc(-c4ccccc4)cc3)nc2C#N)CC1	16µM*	-15%	-1%	?	3%	3%
COc1ccc(C2=NS(=O)(=O)N(C)C(C(=O)N3CCc4ccccc4C3)=C2)cc1OC	15µM*	-7%	26%	-28%	4%	0%
CCNC(=O)c1c(O)c2ccccc2[nH]c1=O	-27%	25µM*	-4%	2%	6%	-2%
O=C(NCc1ccccc1)c1c[nH]c2cc3c(cc2c1=O)OCCO3	.	?	-77%	15%	3%	11µM*
COC(=O)Cn1c(=NC(=O)c2nc3ccccc3s2)sc2cc(S(N)(=O)=O)ccc21	?	22µM*	-1%	-13%	0%	-3%
CCOc1ccc(N=Cc2ccc3ccccc3c2)cc1	1%	-2%	-1%	6%	0%	.
CCOC(=O)CSc1ccc(-c2nc3cc(C)c(C)cc3[nH]2)cn1	17%	32µM*	-16%	-15%	2%	?
N#Cc1ccc2c(c1)C[C@]1(CCCCN3C(=O)c4ccccc4C3=O)Oc3c(c(=O)oc4ccccc34)C2O1	.	.	-1%[7.66 µM]	.	.	.
NC(=S)NN=C1CSSC1	.	1%	.	.	10µM*	.
COc1cccc(CNC(=O)CN2C(=O)CSc3ccc(S(=O)(=O)N(C)C)cc32)c1	-7%	3%	-3%	7%	0%	.
O=C(Nc1ccc2c(c1)OCCO2)c1c(F)cccc1F	?	0%	-46%	3%	-1%	22µM*
Cn1c(SCC(=O)Nc2nc3ccccc3s2)ncc(C(=O)Nc2ccccc2)c1=O	.	?	2%	3%	4%	.
CCOC(=O)CCCSc1nc(-c2ccc3c(c2)OCO3)cc(C(F)(F)F)c1C#N	-21%	16µM*	-4%	-3%	2%	-4%
Cc1ccc(-c2nc(C)c(CCNC(=O)c3cccs3)s2)cc1	.	4%	3%	4%	6%	.
COc1ccc(Nc2nc(-c3ccc(C)cc3)nc3ccccc23)c(OC)c1	.	-2%	-20%	14%	-1%	.
Cc1ccc(NC(=O)C2CCC(CNS(=O)(=O)c3cccs3)CC2)cc1C (stereo not given)	.	-1%	15%	-7%	0%	.
